Experimental data as given in the supplement of paper PMC10646978.
± gives the standard deviation.

Tests used:
Settings in all cases: modulator concentration 10 µM
[1] = test system: RAW-Dual (murine macrophage reporter line); experiment: NF-kB reporter (SEAP) activity fold change vs agonist alone; higher = enhanced NF-kB activity
How it was run: (§1)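 In 384-well plates holding 50 000 RAW-Dual murine macrophage reporter cells per well, compound at 10 μM final was pre-incubated for 1 hour at 37 °C, after which a PRR agonist was added overnight. Supernatant SEAP read with QUANTI-Blue at 620 nm absorbance reported NF-κB, and Lucia luciferase read with QUANTI-Luc luminescence reported IRF. Fold change values come from dividing each reporter signal by the mean of agonist-only control wells on the same plate, averaged over replicate plates with propagated errors.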

[2] = test system: RAW-Dual (murine macrophage reporter line); experiment: IRF reporter (Lucia luciferase) activity fold change vs agonist alone; higher = enhanced IRF activity
How it was run: as §1

[3] = test system: RAW-Dual (murine macrophage reporter line); experiment: viability score (confluency relative to resting cells, overnight) (fraction); higher = more viable, active = viable (0.7 or more)
How it was run: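 In 384-well plates, RAW-Dual macrophages received compound at a final 10 μM overnight. Two confluency masks were then made with IncuCyte software from IncuCyte images of all imaged wells. The viability score is defined as confluency relative to resting cells. Passing the cutoff required both masks to lie above 70% of resting cells.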

[4] = agonist: CpG ODN 1826 0.5 ug/mL

Structure (SMILES)	NF-kB reporter [1, 4]	NF-kB reporter ([1]; agonist: LPS 0.1 ug/mL)	NF-kB reporter ([1]; agonist: MPLA […])	IRF reporter ([2]; agonist: 3'3'-cGAMP 10 ug/mL)	IRF reporter ([2]; agonist: LPS 0.1 ug/mL)	IRF reporter ([2]; agonist: MPLA […])	viability score [3]
COc1ccc(Nc2nc(Nc3ccc4ncccc4c3)nc(N3CCOCC3)n2)cc1	0.279 ± 0.013	1.36 ± 0.11	2.85 ± 0.15	0.34 ± 0.015	1.61 ± 0.24	2.74 ± 0.57	0.904 (active)
CC(=O)Nc1nnc(S(N)(=O)=O)s1	1.57 ± 0.56	1.08 ± 0.18	1.07 ± 0.11	0.941 ± 0.029	1.28 ± 0.32	0.921 ± 0.095	0.998 (active)
CCOC(=O)N1CCN(C(=O)C2CCN(Cc3ccc(C)o3)CC2)CC1	0.941 ± 0.15	1.04 ± 0.089	0.98 ± 0.08	1.02 ± 0.051	1.26 ± 0.3	1.41 ± 0.3	0.991 (active)
Cc1nc2ccc(CN(C)c3ccc(C(=O)N[C@@H](CCC(=O)O)C(=O)O)s3)cc2c(=O)[nH]1	1.28 ± 0.1	1.03 ± 0.052	1.18 ± 0.1	0.863 ± 0.042	1.09 ± 0.063	1.07 ± 0.12	1 (active)
CCCc1nc2ccccc2c(NC(=O)CN2CCOCC2)c1CC.O=C(O)C(=O)O	1.01 ± 0.078	1.12 ± 0.093	1.01 ± 0.059	1 ± 0.048	1.48 ± 0.27	1.16 ± 0.13	1 (active)
COc1ccc2[nH]c(S(=O)Cc3ncc(C)c(OC)c3C)nc2c1 (stereo unspecified)	1.22 ± 0.23	1.01 ± 0.26	0.909 ± 0.065	0.83 ± 0.028	1.11 ± 0.27	0.934 ± 0.074	0.99 (active)
Cc1ccccc1CC(CC(=O)O)C(=O)O (stereo unspecified)	1.1 ± 0.089	0.979 ± 0.12	0.93 ± 0.094	1.03 ± 0.048	1.21 ± 0.12	1.3 ± 0.19	1.03 (active)
Cc1ccc(/C(=C\CN2CCCC2)c2ccccn2)cc1.Cl.O	0.96 ± 0.26	1.11 ± 0.056	1.05 ± 0.073	0.672 ± 0.03	1.09 ± 0.13	1.31 ± 0.18	0.553 (inactive)
CC1=C(C(=O)OCC2CCCO2)C(c2ccc([N+](=O)[O-])cc2)C2=C(CC(C)(C)CC2=O)N1 (stereo unspecified)	1.16 ± 0.19	0.887 ± 0.08	0.848 ± 0.078	0.553 ± 0.02	1.04 ± 0.23	0.984 ± 0.11	0.995 (active)
Cc1ccc(NC(=O)CSc2nc3ccccc3[nH]2)cc1.Cl	1.28 ± 0.37	1.15 ± 0.1	1.02 ± 0.068	0.764 ± 0.036	1.19 ± 0.13	1.42 ± 0.16	0.388 (inactive)
Cl.OC(CCN1CCCCC1)(c1ccccc1)C1CCCCC1 (stereo unspecified)	0.338 ± 0.034	1.01 ± 0.081	1.11 ± 0.075	1.03 ± 0.058	1.11 ± 0.19	1.08 ± 0.34	1.01 (active)
Cc1c(C(=O)Nc2ccc(N3C[C@@H](C)O[C@@H](C)C3)nc2)cccc1-c1ccc(OC(F)(F)F)cc1	1.25 ± 0.17	1.13 ± 0.2	1.64 ± 0.18	0.412 ± 0.024	1.13 ± 0.13	1.37 ± 0.1	0.824 (active)
O=C(Nc1ccc([N+](=O)[O-])cc1Cl)c1ccc([N+](=O)[O-])cc1	0.961 ± 0.083	1.07 ± 0.069	0.937 ± 0.06	0.937 ± 0.032	1.48 ± 0.11	1.23 ± 0.3	1.01 (active)
COc1ccc(CN2CCN(c3cc(C)nc4c5c(C)cc(C)nc5nn34)CC2)cc1F	1.02 ± 0.08	0.961 ± 0.071	1.06 ± 0.13	1.17 ± 0.037	1.34 ± 0.18	1.42 ± 0.2	0.995 (active)
COc1ccc(CC(=O)Nc2ccc(C)c(N3CCCCC3=O)c2)cc1OC	1.42 ± 0.34	1.18 ± 0.09	1.06 ± 0.071	0.937 ± 0.059	0.98 ± 0.14	1.06 ± 0.12	1 (active)
O=C(NCCc1nc(C2CC2)cc(C(F)(F)F)n1)c1c(F)cccc1Cl	1.01 ± 0.079	1.11 ± 0.087	0.943 ± 0.11	1.01 ± 0.053	1.13 ± 0.086	1.07 ± 0.12	1 (active)
CCN1CCCC1CNC(=O)c1cc(S(N)(=O)=O)ccc1OC (stereo unspecified)	1.01 ± 0.11	1.06 ± 0.07	0.992 ± 0.052	1.02 ± 0.11	0.982 ± 0.11	0.865 ± 0.068	1 (active)
CCOC(=O)C1=C(C)NC(C)=C(C(=O)OCC)C1c1cc(Cl)cc(Cl)c1OC	0.478 ± 0.064	0.44 ± 0.037	1.05 ± 0.1	1.07 ± 0.16	0.852 ± 0.039	2.23 ± 0.43	0.216 (inactive)
